Assay [1] has as its target Nuclear receptor ROR-gamma (Homo sapiens) (UniProt P51449). Briefly: qHTS assay for small molecule antagonists of the retinoid-related orphan receptor gamma (ROR-gamma) signaling pathway (AID 651802).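 Also: luciferase reporter luminescence driven by ROR response element; nearly all actives have a fitted effect of over 60% in size.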 Particulars: ROR-gamma antagonist cell reporter assay; series mostly up to 92.2 µM. Summed up: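 CHO, TET-inducible ROR + RORE-LUC reporter, 1536-well qHTS. Compound pinned, doxycycline added, 16hr 37C/5% CO2. ONE-Glo, 30 min RT, luminescence; signal drop scored as antagonism.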
(Quantitative high-throughput screening tests each substance at several concentrations.)

A short description of assay [2]: qHTS assay for small molecule antagonists of the retinoid-related orphan receptor gamma (ROR-gamma) signaling pathway - cell viability counter screen (AID 720652; active = well fitted curve in the direction sought with a large enough effect in the repeat runs; an effect the other way counts as inactive or inconclusive;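 also: compound exposure lasted 16 hr before ATP read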). Conditions: RORgamma reporter cell line viability counter screen; series mostly up to 92.2 µM. Summed up:
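Luminescence from CellTiter-Glo after 30 min at room temperature reported cellular ATP as the cytotoxicity measure. Cells were the CHO reporter line with doxycycline-induced ROR-gamma expression, exposed to compound for 16 hr at 37 C.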

For assay [3], the target named is Arylsulfatase A (Homo sapiens) (UniProt P15289). As to the kind of experiment: qHTS screen for enhancers of Arylsulfatase A (ASA1): LOPAC Validation Assay (AID 720538). Particulars: ASA enzyme activity, LOPAC qHTS enhancer assay; series mostly up to 57.5 µM. The method, boiled down: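 Enhancer assay in patient-derived MLD fibroblasts carrying ASA-I179S: 48 h compound exposure at 37 C, then 14 h room-temperature pNCS turnover (0.5 mM final) in lysis buffer. Read by fluorescence at 525/598 nm after NaOH stop.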
Chain of Arylsulfatase A (Homo sapiens) (P15289 whole entry, looked up): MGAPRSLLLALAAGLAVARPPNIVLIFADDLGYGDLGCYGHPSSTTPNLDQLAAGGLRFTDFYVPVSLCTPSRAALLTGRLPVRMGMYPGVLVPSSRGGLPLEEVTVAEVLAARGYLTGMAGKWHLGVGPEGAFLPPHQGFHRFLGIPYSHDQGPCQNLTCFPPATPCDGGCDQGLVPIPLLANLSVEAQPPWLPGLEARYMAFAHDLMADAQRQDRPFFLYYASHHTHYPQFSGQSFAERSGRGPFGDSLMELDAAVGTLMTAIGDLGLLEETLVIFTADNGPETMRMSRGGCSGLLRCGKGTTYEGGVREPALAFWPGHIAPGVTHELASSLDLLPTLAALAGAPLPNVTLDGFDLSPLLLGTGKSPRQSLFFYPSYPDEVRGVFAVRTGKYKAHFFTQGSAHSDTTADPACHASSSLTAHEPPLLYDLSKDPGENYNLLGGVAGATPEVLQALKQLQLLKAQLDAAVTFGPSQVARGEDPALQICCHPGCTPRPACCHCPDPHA

Results filed as inconclusive are left out. Calls of active or inactive are those of the source. Unless noted, calls follow the shape of the dose curve; as a rule, active = well fitted curve in the direction sought with a large enough effect; inconclusive = small, poorly fitted or top-dose-only effect, or another doubt; inactive = no such curve, though single readings can be large; an effect the other way counts as inactive or inconclusive.

Chain of Nuclear receptor ROR-gamma (Homo sapiens) (P51449 whole entry, looked up): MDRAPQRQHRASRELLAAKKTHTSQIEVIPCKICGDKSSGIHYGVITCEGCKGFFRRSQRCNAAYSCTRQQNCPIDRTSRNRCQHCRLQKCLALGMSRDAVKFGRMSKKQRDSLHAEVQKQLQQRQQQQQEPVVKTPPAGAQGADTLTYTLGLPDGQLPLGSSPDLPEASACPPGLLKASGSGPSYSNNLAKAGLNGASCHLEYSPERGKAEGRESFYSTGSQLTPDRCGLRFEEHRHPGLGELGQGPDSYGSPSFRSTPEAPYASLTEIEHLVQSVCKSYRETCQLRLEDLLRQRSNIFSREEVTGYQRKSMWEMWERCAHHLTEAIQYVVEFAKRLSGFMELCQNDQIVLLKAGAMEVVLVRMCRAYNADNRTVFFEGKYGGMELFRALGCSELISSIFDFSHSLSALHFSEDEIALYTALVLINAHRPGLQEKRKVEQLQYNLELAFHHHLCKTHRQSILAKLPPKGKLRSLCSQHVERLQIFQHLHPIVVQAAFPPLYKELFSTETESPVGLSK

Consider `Cc1cc(O)c2c(c1)C(=O)c1cccc(O)c1C2=O`, for which the result in assay [1] and in assay [2] was inactive.

Turning to `O=c1[nH]c(=O)n([C@H]2C[C@@H](O)[C@@H](CO)O2)cc1C=CBr`, the result in assay [3] was inactive.

Take `CN[C@H](CC(C)C)C(=O)N[C@H]1C(=O)N[C@@H](CC(N)=O)C(=O)N[C@@H]2C(=O)N[C@H]3C(=O)N[C@H](C(=O)N[C@H](C(=O)O)c4cc(O)cc(O)c4-c4cc3ccc4O)[C@H](O)c3ccc(c(Cl)c3)Oc3cc2cc(c3O[C@@H]2O[C@H](CO)[C@@H](O)[C@H](O)[C@@H]2O[C@H]2C[C@](C)(N)[C@H](O)[C@H](C)O2)Oc2ccc(cc2Cl)[C@H]1O`: in assay [3], the outcome was inactive.

The values are drawn from PubChem BioAssay (NCATS).
